Each structure is given as a SMILES string. The campaign covered roughly 52,000 compounds. About 1,700 (3.3%) were called active. Rule as the data show it: active = survival mostly below about 52% (no sharp cut-off); inactive = mostly above about 56%. The entries come from a sample that favours actives as a whole.

This assay relates to Wild type. Description: growth inhibition of S. aureus wild type versus tarO mutant, primary screen, teichoic acid synthesis inhibitors, RN4220, OD600 (AID 463173). Particulars: S. aureus RN4220 wild type/DeltatarO growth, OD600, 18 h, active compounds read low, screened at 18.75 µg/mL (by protocol).
Consider `COc1ccc(Cl)cc1NC(=O)C(C)N1Cc2ccccc2C1=O` (stereo not drawn), for which the survival was 85% (inactive).

For `Fc1cccc(Cl)c1CNc1n[nH]c(-c2ccco2)n1`, the survival is 83% (inactive). Consider `CCc1ccc(NC(=O)Cn2c(=O)n(Cc3ccco3)c(=O)c3oc4ccccc4c32)cc1`, for which the survival was 87% (inactive).

As for `CCOc1ccccc1NC(=O)CSc1c(C)cnc2c1c(=O)n(C)c(=O)n2C`, the survival was 67% (inactive). Regarding `CCCCOc1ccc(C(=O)NCCS(=O)(=O)N2CCN(c3ccc(F)cc3)CC2)cc1`, the survival was 65% (inactive). With `COc1ccccc1NC(=O)C1=C(C)Nc2ncnn2C1c1cccn1C` (stereo not drawn), the survival is 0% (active). For `CCc1ccccc1NC(=O)Cn1nc2c3cc(F)ccc3n(Cc3cccc(C)c3)cc-2c1=O` the value was 71% (inactive); for `CCc1ccc(OCCCn2c(-c3ccc(Cl)cc3)nc3ccccc3c2=O)cc1`, 52% (inactive); for `Cc1cc(Nc2ccc(Br)c(C)c2)n2nc(-c3ccco3)nc2n1`, -6% (active). In the case of `Cc1ccc(C)c(Cn2c(C(C)NC(=O)c3ccccc3)nc3ccccc32)c1` (stereo not drawn), the survival was 88% (inactive).

Regarding `COc1cccc2cc(-c3nc(Nc4cccc(C)c4C)sc3C)c(=O)oc12`, the survival was 65% (inactive). As to `COc1ccc(OC)c(CNC(=O)Cc2ccc(NC(=O)N3CCSc4ncccc43)cc2)c1`, the survival was 64% (inactive). `CCOc1ccc(-c2cn3c(n2)sc2cc(C(=O)NCCCc4ccccc4)ccc23)cc1`: the survival was 96% (inactive). For `CCOC(=O)c1cccc2c1N[C@@H](c1ccc(F)cc1)[C@H]1CC=C[C@@H]21` the value was 12% (active); for `CCOC(=O)c1c(C)[nH]c(C)c1S(=O)(=O)N1CCC(C(=O)NCc2ccccc2)CC1`, 55% (inactive).

Regarding `Cc1ccc(NC(=O)CSc2ncc3c(n2)-c2ccc(Cl)cc2N(C)S3(=O)=O)cc1F`, the survival is 69% (inactive).

Turning to `COC(=O)c1sc2cccc(F)c2c1S(=O)(=O)N1CCN(c2cccc(C)c2)C(C)C1` (stereo not drawn), the survival is 87% (inactive). Regarding `CCOc1ccccc1-c1nnc(SCc2ccc(Cl)cc2)o1`, the survival is -14% (active). Then `Cc1ccccc1CNC(=O)c1cc2cc(S(=O)(=O)N3CCCCC3)ccc2n1C`, with 66% (inactive); and `Cc1ccc(-n2ncc(C(=O)NCCN3CCCC3)c2C2CCN(C(=O)OC(C)(C)C)CC2)cc1`, with 153% (inactive); and `COc1cccc(NC(=O)Cn2c(=O)n(CCCCC(=O)NCc3ccc4c(c3)OCO4)c(=O)c3ccccc32)c1`, with 92% (inactive). Turning to `COc1ccc(Cn2c(SCc3ccc(C(=O)NCc4ccccc4F)cc3)nc3cccnc32)cc1`, the survival was 67% (inactive). Then `COc1ccccc1C(=O)Nc1ccccc1C(=O)OCc1cc(=O)n2c(C)csc2n1`, with 131% (inactive); and `COc1ccccc1CNC(=O)CCc1c(C)c2cc3c(C)c(C)oc3cc2oc1=O`, with 114% (inactive); and `Cc1ccc(-c2cn3c(n2)sc2cc(C(=O)NCCCN4CCCCC4)ccc23)cc1`, with -1% (active). Then `c1ccc2sc(N3CCN(Cc4nnnn4C4CCCC4)CC3)nc2c1`, with 104% (inactive); and `O=C(NCC(c1ccco1)S(=O)(=O)c1ccc(Cl)cc1)c1ccc(C(F)(F)F)cc1` (stereo not drawn), with -1% (active).

Turning to `Cc1ccc(NC(=O)c2ccc(NC(=O)N3CCSc4ncccc43)cc2)c(C)c1`, the survival is 82% (inactive). As to `O=S(=O)(NCC(c1ccco1)S(=O)(=O)c1cccs1)c1ccc(F)c(C(F)(F)F)c1` (stereo not drawn), the survival was 32% (inactive). Consider `CCc1cccc(NC(=O)Cn2c(C(=O)OC)cc3occc32)c1`, for which the survival is 83% (inactive). As to `C=Cc1ccc(Cn2c(C(=O)O)c(CNCCc3ccccc3)c3ccc(C)cc32)cc1`, the survival is 69% (inactive).

With `C=C(C)Cn1c(SCC(=O)c2ccccc2)nc2sc3c(c2c1=O)CCCC3`, the survival was 84% (inactive). For `CCCCCn1c(=O)[nH]c2cc(C(=O)Nc3ccc(OC)c(OC)c3)ccc2c1=O` the value was 74% (inactive); for `Cc1noc(-c2ccc(-c3noc(-c4ccc(F)cc4)n3)cc2)n1`, 64% (inactive). For `CCc1cccc(NC(=O)CSc2ncc3c(n2)-c2cc(Cl)ccc2N(C)S3(=O)=O)c1` the value was 65% (inactive); for `C=C(C)Cn1c(=O)c2c(nc3n2CCN3c2ccc(F)cc2)n(C)c1=O`, 85% (inactive). Then `COc1ccc(CNC(=O)C(=O)NCC(c2ccc3c(c2)OCO3)N2CCOCC2)cc1` (stereo not drawn), with 80% (inactive); and `O=C(CSc1nc2ccccc2n1CC(=O)Nc1ccc(F)cc1F)Nc1ccc(F)cc1`, with 72% (inactive); and `CCCOc1ccc(NC(=O)CC2C(=O)N(c3ccccc3)C(=O)N2Cc2ccc(F)cc2)cc1` (stereo not drawn), with -1% (active).

For `CC(C)N(C(=O)c1cc2c(Cl)nc3ccccc3c2s1)C1CCCCC1`, the survival was -1% (active). As for `Cc1ccc(CSc2cn(CC(=O)N3CCCCC3)c3ccccc23)cc1`, the survival was 90% (inactive). `CCCc1cc(=O)[nH]c2nnc(SC(C)CC)n12` (stereo not drawn): the survival is 80% (inactive). For the molecule `CCCN(CCC)S(=O)(=O)c1ccc(C(=O)N2CCn3c4c(c5cc(C)ccc53)CCCC42)cc1` (stereo not drawn), the survival is 82% (inactive). Consider `Cc1nn(-c2ccccc2)c2sc(C(=O)Nc3cccc(O)c3)cc12`, for which the survival was 43% (inactive). Take `COc1ccc(NC(c2nnc(-c3ccccc3)o2)c2ccccc2F)cc1Cl` (stereo not drawn): the survival was 65% (inactive).

Take `Cc1ccc(Sc2c(C)nn(C(=O)COc3ccccc3Br)c2C)cc1`: the survival is 90% (inactive).

Regarding `O=C(NCc1cccc(Cl)c1)c1cc2ccc3cccnc3c2[nH]1`, the survival is 82% (inactive). `CC1CCCCN1CC(=O)N1CCCc2c1c(=O)oc1ccc(OCc3ccccc3)cc21` (stereo not drawn): the survival is 43% (inactive). Then `CCOC(=O)c1c(NC(=O)c2ccc(F)cc2)sc2c1CCC(CC)C2` (stereo not drawn), with 3% (active); and `CCOc1ccc(NC(=O)CN2CCN(CC(=O)Nc3ccc(N(CC)CC)cc3)CC2)cc1`, with 80% (inactive); and `Cc1ccccc1NC(=O)c1ccccc1NC(=O)c1ccccc1F`, with 89% (inactive).

As for `COc1ccc(-c2noc(CN(C(=O)COc3cc(C)c(Br)c(C)c3)C(C)C)n2)cc1`, the survival was 7% (active). In the case of `CCOC(=O)C1CCN(S(=O)(=O)c2cc(-c3onc(C)c3C)ccc2C)CC1`, the survival is 81% (inactive). In the case of `COc1ccc(N2CCN(C(CNC(=O)CC(C)C)c3ccc4c(c3)OCO4)CC2)cc1` (stereo not drawn), the survival was 83% (inactive). With `Cc1oc(-c2ccccc2F)nc1CSCC(=O)N1CCN(c2ccccc2)CC1`, the survival is 62% (inactive).

`O=C(Nc1ccc2nc(-c3ccccc3)[nH]c2c1)c1ccco1`: the survival was 1% (active). As to `COc1ccc(-c2nc3ccccc3o2)cc1NC(=O)CSc1ccc(Cl)cc1`, the survival was 73% (inactive). Then `CCCCN(CCCC)CCNC(=O)CN1C(=O)CSc2ccc(S(=O)(=O)N3CCCCC3)cc21`, with 110% (inactive); and `COc1ccc2cc(C(=O)NCc3ccc4c(c3)CCN4C(=O)c3ccc(C)cc3)[nH]c2c1`, with 84% (inactive); and `COc1ccc(/C=C(/C#N)c2nc(-c3ccc(-c4ccccc4)cc3)cs2)cc1`, with 66% (inactive). Regarding `COc1ccccc1N1CCN(c2ncc3c(n2)CCN(Cc2ccccc2F)C3)CC1`, the survival is 67% (inactive). Then `O=C(NCCCO)C(=O)NCC(c1ccc2c(c1)OCO2)N1CCOCC1` (stereo not drawn), with 10% (active).

Regarding `COc1cn(CC(=O)Nc2ccc(F)cc2)c(CN2CCCCC2)cc1=O`, the survival is 72% (inactive).

(Values after PubChem BioAssay AID463173 (ICCB-Longwood Screening Facility, Harvard Medical School, 2010).)
